LYPLA2 counter: blocks human lysophospholipase 2, a PME1 counter-screen. recombinant LYPLA2, FP-Rh probe fluorescence polarization. AID 2177. actives 0.38% (n = 320,000). inhibition, % at 5.9 µM. O95372;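 active = inhibition above the screen-wide mean plus 3 SD, limit set per campaign, cut at about 26% in these data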;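 note: 0% = LYPLA2 with DMSO and 100% = wells lacking LYPLA2 enzyme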
Hck Nef HTS: inhibitors of human Hck kinase activated by Nef | P08631 | Recombinant Hck-YEEI plus Nef, Z-Lyte FRET kinase assay | inhibition, % at 20 µM | actives 0.68% (n = 220,000) | AID 463187;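 active = Hck-Nef kinase inhibition above about 50%, limit read from the data; inactive = inhibition below that limit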;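 note: 0% = DMSO with Hck plus Nef and 100% = Hck alone without Nef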
LYPLA1 inh: blocks human lysophospholipase 1, a PME1 counter-screen. actives 0.16% (n = 320,000). recombinant LYPLA1, FP-Rh probe fluorescence polarization. AID 2174. O75608. inhibition, % at 5.9 µM;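 active = inhibition above the mean of all tested compounds plus 3 SD, set per campaign, cut at about 14% in these data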;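 note: inhibitors block serine hydrolase probe labeling of LYPLA1 so polarization falls; 0% = enzyme with DMSO and 100% = wells lacking LYPLA1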
Rin1 Abl inh: blocks binding of human Rin1 to Abl. actives 0.4% (n = 360,000). inhibition, % at 7.35 µM. P00519+Q13671. TR-FRET Rin1/Abl binding, biochemical. AID 588664; in the data active = inhibition above about 5%, passing the limit was not always enough
PREPL inh: inhibitors of human prolyl oligopeptidase-like enzyme PREPL. Q4J6C6. recombinant PREPL, fluorescence polarization activity-based probe. inhibition, % at 5.96 µM. actives 0.68% (n = 320,000); in the data active = inhibition above about 43%;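 note: 0% = enzyme with DMSO and 100% = wells lacking enzyme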
Target sequence (Q4J6C6 whole entry, looked up): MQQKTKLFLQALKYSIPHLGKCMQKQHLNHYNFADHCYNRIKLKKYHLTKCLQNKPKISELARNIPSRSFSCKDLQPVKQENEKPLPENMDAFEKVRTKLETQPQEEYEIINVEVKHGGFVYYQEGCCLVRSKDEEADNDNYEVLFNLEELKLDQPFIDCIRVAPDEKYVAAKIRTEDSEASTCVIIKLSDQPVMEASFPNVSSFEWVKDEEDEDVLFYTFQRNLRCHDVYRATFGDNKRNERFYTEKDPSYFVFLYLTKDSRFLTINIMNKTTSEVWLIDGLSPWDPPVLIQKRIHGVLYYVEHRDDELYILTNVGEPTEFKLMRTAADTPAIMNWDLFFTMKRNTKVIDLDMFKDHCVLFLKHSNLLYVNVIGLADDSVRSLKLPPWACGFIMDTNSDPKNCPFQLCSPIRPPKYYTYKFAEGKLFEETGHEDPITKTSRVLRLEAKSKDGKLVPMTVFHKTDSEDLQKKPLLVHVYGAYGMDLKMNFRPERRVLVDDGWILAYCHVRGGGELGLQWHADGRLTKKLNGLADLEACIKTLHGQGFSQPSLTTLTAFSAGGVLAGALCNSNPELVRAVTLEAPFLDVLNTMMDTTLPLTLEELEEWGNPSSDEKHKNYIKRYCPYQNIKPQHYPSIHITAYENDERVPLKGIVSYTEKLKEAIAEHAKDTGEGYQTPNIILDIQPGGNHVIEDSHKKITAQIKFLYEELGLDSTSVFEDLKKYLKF
p97 ATPase inh: inhibitors of human p97 ATPase; recombinant p97 ATPase, Kinase-Glo ATP luminescence, 3 h; AID 1481; actives 0.42% (n = 220,000); inhibition, % at 8 µM; P55072; in the data active = inhibition above about 15%;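 note: 0% = DMSO vehicle and 100% = wells lacking enzyme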
Hck Nef conf: confirmation of Hck-Nef kinase inhibitors | AID 463188 | actives 28% (n = 1,300) | shares compounds with Hck Nef HTS | calls only at 10 µM | Recombinant Hck-YEEI:Nef, Z-Lyte FRET kinase assay;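 active = average inhibition of at least 50%, with Z-scores no higher than 3 in both the phospho-tyrosine peptide and fluorescence counterscreens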
* hit, by the source's call; i = inactive; nt = no result given; + = active, no number. Compounds with a hit are over-represented: about 1.7% of the library has one in this group of screens.

SMILES	LYPLA2 counter	Hck Nef HTS	LYPLA1 inh	Rin1 Abl inh	PREPL inh	p97 ATPase inh	Hck Nef conf
N#CCC(=O)N/N=C/c1coc2ccccc2c1=O	-10.9	81.0*	-2.9	-3.5	4.3	5.9	+
CN(CC(=O)N1CCN(c2ccc(F)cc2)CC1)S(=O)(=O)c1ccc2c(c1)c(=O)n(C)c(=O)n2C	7.7	19.5	-0.4	-1.0	5.8	2.4	nt
COc1ccc(-c2cnnc(N/N=C/c3ccc(-c4ccc([N+](=O)[O-])cc4)o3)n2)cc1	nt	84.1*	nt	2.5	nt	4.8	+
Cc1cc(NC(=O)CN2CCN(C/C=C/c3ccccc3)CC2)c([N+](=O)[O-])cc1C	4.9	3.7	0.8	0.4	12.4	-2.9	nt
COC(=O)c1sc(NC(=O)/C=C/c2ccc(C)cc2)nc1C	1.9	6.8	-2.0	-1.6	-0.6	2.4	nt
CCOC(=O)CN1C(=O)S/C(=C\c2ccc(-c3ccc(C(=O)O)c(Cl)c3)o2)C1=O	-5.0	nt	-4.1	-4.9	-6.8	nt	nt
C=CCOC(=O)C1=C(C)NC(=S)NC1/C=C/c1ccccc1 (stereo not given)	-2.1	-1.1	-1.4	-3.8	-12.6	-4.7	nt
Cc1cc(C(=O)CN2c3cccc4cccc(c34)S2(=O)=O)c(C)n1C	9.7	nt	-4.1	-2.0	3.6	nt	nt
O=C(N/N=C1/C(=O)c2cccc3cccc1c23)c1ccc(Cl)cc1	31.3*	21.0	5.9	2.4	34.9	-1.0	nt
COc1ccc(N2CC(C(=O)N/N=C/c3ccc([N+](=O)[O-])cc3)CC2=O)cc1 (stereo not given)	16.9	4.9	1.0	-6.4	6.3	4.3	nt
COc1ccccc1NC(=O)c1cc2c(s1)-c1ccccc1S(=O)(=O)C2	-9.6	52.2*	-6.0	-3.7	-3.7	0.1	i
S=c1[nH]nc(-c2ccncc2)n1/N=C/c1cn(-c2ccccc2)nc1-c1ccccc1	-1.1	-12.8	-0.5	-0.4	12.1	-13.9	nt
Cc1ccc(C(=O)Nc2cccc(C(F)(F)F)c2)cc1Nc1ncnc2nc[nH]c12	-31.1	55.2*	-24.5	-2.3	-0.4	nt	i
CCCCNC(=O)c1cc2c(=O)n3cccc(C)c3nc2n(Cc2ccncc2)c1=N	3.2	67.2*	0.6	-6.7	14.0	0.5	i
CC(C)c1ccccc1NC(=O)COC(=O)c1cc([N+](=O)[O-])ccc1N1CCOCC1	5.3	nt	-0.9	3.0	2.5	nt	nt
O=C(C1CCN(S(=O)(=O)c2cccs2)CC1)N1CCN(c2ccccc2)CC1	8.2	-17.1	0.7	-3.1	-0.5	4.0	nt
CCOC(=O)/C(C#N)=C1/SC(CCO)C(=O)N1c1ccccc1 (stereo not given)	-3.4	53.6*	-4.1	-0.9	9.0	4.0	i
Cc1ccnc2ccc(P(=O)(c3ccccc3)c3ccccc3)cc12	nt	-2.7	nt	nt	nt	-0.1	nt
CC1=C(C#N)c2nc(N)c(C#N)c(C)c2/C1=C\c1ccc(-c2ccccc2C(=O)O)o1	nt	61.3*	nt	0.7	nt	8.9	i
CCc1ccc(-c2nc(CS(=O)CC(=O)NCc3ccco3)c(C)o2)cc1 (stereo not given)	1.7	nt	-2.9	-1.0	-5.0	nt	nt
COc1cc(/C=N/NC(=O)COc2c(C)cc([N+](=O)[O-])cc2C)ccc1OC(=O)c1ccccc1Br	-7.7	5.6	-5.8	-2.4	13.9	6.5	nt
CCOC(=O)c1c(NC(=O)c2cc(-c3ccc(Cl)s3)nc3ccccc23)sc(C(N)=O)c1C	-10.8	66.2*	-7.9	0.8	-12.8	4.8	i
O=C(CSCc1ccc(Cl)cc1)Nc1ccc(-c2nnc(-c3ccccc3)o2)cc1	-0.8	91.1*	-2.9	-1.3	4.4	0.1	i
COc1ccc(/C=N/n2c(C)nc3c([nH]c4ccccc43)c2=O)cc1CN1CCCC(C)(C)C1	-6.0	55.6*	1.4	-0.7	3.9	5.2	i
CC(C)Cn1c(N)c(C(=O)COC(=O)c2cc(-c3ccco3)nc3ccccc23)c(=O)n(C)c1=O	-19.4	4.8	-14.5	0.8	-20.9	1.9	nt
SMILES	LYPLA2 counter	Hck Nef HTS	LYPLA1 inh	Rin1 Abl inh	PREPL inh	p97 ATPase inh	Hck Nef conf
COc1nc(Nc2nc3ccccc3c(=O)[nH]2)nc2ccc(C)cc12	-2.1	74.8*	-6.7	-3.3	2.2	2.9	i
Cc1cccc(-c2nn(-c3ccccc3)cc2C(=O)N2CCN(C3CCS(=O)(=O)C3)CC2)c1 (stereo not given)	0.3	nt	0.4	-4.3	-2.7	nt	nt
O=C(c1cnn(C(=O)COc2ccccc2F)c1)c1cc(F)ccc1O	-7.6	75.3*	-0.4	1.3	-3.1	-5.0	+
Cc1cccn2c(=O)c3cc(C(=O)O)n(C)c3nc12	-1.2	51.6*	0.7	2.0	-8.0	4.5	i
COc1cc2nc(Cl)nc(N3CCCCC3)c2cc1OC	-4.5	11.1	0.8	-0.2	-1.1	-0.9	nt
O=C1CSC(=S)N1/N=C/c1ccc(Cl)c([N+](=O)[O-])c1	6.3	80.2*	1.8	nt	9.5	12.2	+
Cc1ccc(C(=O)NC(=S)Nc2ccc(-c3ccc(CO)o3)cc2)cc1	-15.0	61.0*	-10.7	-0.7	-3.6	2.7	i
Cc1ccccc1C(=O)Nc1nc(-c2cccnc2)cs1	2.0	51.2*	-4.5	-2.5	18.6	14.5	+
CC(=O)NCCc1nc(-c2ccc(Cl)cc2)no1	1.5	nt	3.3	0.9	-2.7	nt	nt
Nc1ccc2nc(N3CCOCC3)sc2c1	7.9	-2.2	0.1	2.1	46.5*	3.3	nt
Cc1ccc(C(=O)Nc2cccc(C(F)(F)F)c2)cc1NC(=O)c1ccno1	-6.3	74.9*	-2.5	2.0	-2.7	nt	+
CC1=N/C(=C/c2ccco2)C(=O)O1	nt	58.5*	nt	-0.4	nt	5.2	i
Cn1cnc2c(N/N=C/c3cccs3)ncnc21	-2.6	68.3*	-3.2	-4.5	-11.4	-3.2	+
O=C(NC(=O)c1ccccc1Cl)Nc1ccc(-c2cnco2)cc1	-4.7	70.2*	-2.5	0.0	-3.3	1.9	i
c1ccc(-n2cnc3cc(NCc4ccccn4)ccc32)cc1	2.2	1.9	3.1	0.1	55.0*	4.1	nt
C/C(=N\NC(=O)c1ccc(O)cc1)c1ccc2c(c1)OCCO2	-3.4	nt	-1.5	2.1	-3.2	nt	nt
CCCCNc1c(-c2ccc(-c3ccc(OC)cc3)c(OC)c2)nc2ccccn12	nt	nt	nt	3.0	26.9	nt	nt
CCOc1cc(CNc2cccc3ccccc23)cc(Br)c1OCC(=O)NC(C)(C)C	-0.9	1.9	-1.3	2.7	56.8*	3.4	nt
CN(C)Cc1cc(C(C)(C)C)cc(C(C)(C)C)c1O	7.7	4.4	1.3	-1.6	-1.1	4.2	nt
COc1cc(OC)c(/C=N/NC(=O)c2ccncc2)cc1Br	0.8	4.0	-4.1	-1.2	-8.7	2.8	nt
O=C(Nc1ccc(N2CCOCC2)cc1)Nc1ccc2nc(-c3ccco3)c(-c3ccco3)nc2c1	13.1	9.6	-4.7	0.9	25.9	2.9	nt
COc1ccccc1S(=O)(=O)Cc1ccc(C(=O)NCCCN2CCN(c3ccc(F)cc3)CC2)o1	1.8	nt	-2.4	2.0	30.5	nt	nt

Bioassay records (PubChem BioAssay)
